# Screening results: PubChem, several laboratories
# sPLA2-III inh = Blocks human group III sPLA2 activity; inhibition, % at 12.2 µM; 0.56% of 370,000 active; AID 743126; Q9NZ20; QFRET BODIPY PC-A2 liposome hydrolysis, fluorescence;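 active means inhibition above mean plus 3 SD of compounds lying within the high and low control bounds, cut at about 19% in these data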;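 further: 0% = median of test compound wells and 100% = no enzyme DMSO wells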
# FAS-TE inh = inhibitors of human fatty acid synthase thioesterase domain | AID 602261 | 0.67% of 360,000 active | recombinant FAS-TE, OMFH fluorogenic substrate, fluorescence endpoint | inhibition, % at 15 µM;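 active means compounds whose normalised, plate-corrected inhibition of enzyme fluorescence in the single-dose primary screen is 50% or more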;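 further: 0% = DMSO with enzyme and 100% = substrate without enzyme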
# Target sequence (P49327 whole entry, looked up, the tested form may be a part): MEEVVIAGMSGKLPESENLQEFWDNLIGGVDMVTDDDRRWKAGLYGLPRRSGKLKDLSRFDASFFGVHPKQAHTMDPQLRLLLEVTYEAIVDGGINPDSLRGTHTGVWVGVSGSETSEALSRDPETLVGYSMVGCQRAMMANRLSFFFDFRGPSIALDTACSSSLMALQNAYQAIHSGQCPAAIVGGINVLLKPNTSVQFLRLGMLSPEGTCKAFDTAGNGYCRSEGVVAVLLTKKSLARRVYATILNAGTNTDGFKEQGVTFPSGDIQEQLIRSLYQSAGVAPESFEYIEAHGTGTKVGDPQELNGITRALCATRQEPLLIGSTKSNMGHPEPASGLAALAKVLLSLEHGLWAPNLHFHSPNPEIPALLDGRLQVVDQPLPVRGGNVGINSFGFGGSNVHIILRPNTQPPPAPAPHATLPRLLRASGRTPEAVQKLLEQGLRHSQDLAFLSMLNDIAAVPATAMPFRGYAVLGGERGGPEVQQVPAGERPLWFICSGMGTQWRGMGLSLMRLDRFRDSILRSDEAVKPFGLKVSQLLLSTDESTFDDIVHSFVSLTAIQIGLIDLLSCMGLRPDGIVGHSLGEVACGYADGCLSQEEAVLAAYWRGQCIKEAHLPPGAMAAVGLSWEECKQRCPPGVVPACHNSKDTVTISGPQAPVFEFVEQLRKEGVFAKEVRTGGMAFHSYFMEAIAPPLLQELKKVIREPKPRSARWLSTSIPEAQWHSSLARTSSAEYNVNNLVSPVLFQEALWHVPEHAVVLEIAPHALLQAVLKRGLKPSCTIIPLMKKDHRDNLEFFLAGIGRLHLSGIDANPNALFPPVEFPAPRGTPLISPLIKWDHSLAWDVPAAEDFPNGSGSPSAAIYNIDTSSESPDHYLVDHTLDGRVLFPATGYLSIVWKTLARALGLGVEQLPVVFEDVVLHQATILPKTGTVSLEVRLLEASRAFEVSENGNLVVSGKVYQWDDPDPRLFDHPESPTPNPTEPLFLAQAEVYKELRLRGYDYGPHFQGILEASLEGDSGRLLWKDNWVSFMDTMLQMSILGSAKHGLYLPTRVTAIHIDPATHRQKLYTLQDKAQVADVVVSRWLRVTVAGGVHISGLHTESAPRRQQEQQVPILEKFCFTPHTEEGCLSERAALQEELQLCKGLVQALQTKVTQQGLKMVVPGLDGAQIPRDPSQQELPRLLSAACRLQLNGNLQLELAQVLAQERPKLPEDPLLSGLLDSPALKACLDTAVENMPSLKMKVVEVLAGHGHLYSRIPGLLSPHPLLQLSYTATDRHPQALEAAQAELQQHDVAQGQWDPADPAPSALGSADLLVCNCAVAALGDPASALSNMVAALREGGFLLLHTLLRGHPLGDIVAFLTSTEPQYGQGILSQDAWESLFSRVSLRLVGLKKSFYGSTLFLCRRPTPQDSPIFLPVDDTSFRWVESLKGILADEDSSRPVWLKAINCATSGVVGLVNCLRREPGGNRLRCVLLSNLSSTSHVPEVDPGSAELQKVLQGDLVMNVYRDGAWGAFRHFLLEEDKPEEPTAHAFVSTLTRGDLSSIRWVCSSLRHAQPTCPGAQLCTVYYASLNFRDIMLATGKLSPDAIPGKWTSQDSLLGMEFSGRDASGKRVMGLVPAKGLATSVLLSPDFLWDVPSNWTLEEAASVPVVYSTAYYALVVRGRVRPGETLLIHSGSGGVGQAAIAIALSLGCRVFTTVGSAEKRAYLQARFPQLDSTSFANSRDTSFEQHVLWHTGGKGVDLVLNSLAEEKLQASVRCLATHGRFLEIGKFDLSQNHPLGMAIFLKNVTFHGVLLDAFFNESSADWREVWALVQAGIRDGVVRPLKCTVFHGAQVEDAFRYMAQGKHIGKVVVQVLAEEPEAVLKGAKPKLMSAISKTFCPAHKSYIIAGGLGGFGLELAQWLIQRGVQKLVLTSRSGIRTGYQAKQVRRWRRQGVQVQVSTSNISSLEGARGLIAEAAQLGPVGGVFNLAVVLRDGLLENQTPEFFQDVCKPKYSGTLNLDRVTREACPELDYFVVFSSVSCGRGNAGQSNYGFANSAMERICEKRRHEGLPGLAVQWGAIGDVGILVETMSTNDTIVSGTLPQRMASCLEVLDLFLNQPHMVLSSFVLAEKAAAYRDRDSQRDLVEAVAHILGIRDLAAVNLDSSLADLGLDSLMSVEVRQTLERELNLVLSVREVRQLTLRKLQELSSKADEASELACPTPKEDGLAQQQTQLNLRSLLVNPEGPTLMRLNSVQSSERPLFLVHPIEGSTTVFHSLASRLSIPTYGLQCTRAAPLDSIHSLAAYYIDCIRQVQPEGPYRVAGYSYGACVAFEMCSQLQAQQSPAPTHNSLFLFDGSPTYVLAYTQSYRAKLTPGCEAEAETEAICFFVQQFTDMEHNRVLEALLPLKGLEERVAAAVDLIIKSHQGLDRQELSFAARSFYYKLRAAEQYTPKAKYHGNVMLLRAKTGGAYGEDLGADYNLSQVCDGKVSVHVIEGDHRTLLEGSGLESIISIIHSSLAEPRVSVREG
# ADAM10 inh = ADAM10 inhibition, QFRET primary screen | inhibition, % at 7 µM | AID 720582 | recombinant ADAM10, EDANS/DABCYL FRET peptide cleavage, 3 h | 0.62% of 370,000 active;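 active means inhibition above a per-campaign cutoff equal to the mean of compounds falling between control-based bounds plus 3 SD, cut at about 20% in these data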;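 further: 0% = DMSO wells while the 100% control is not disclosed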
# GRIN3A LBD mod = modulators (binders) of human NR3A ligand-binding domain | 2.5% of 340,000 active | NR3A LBD differential scanning fluorimetry, Tm shift; 0% = protein alone, 100% = glycine-bound protein | AID 1259313 | Tm shift relative to glycine control, % at 25 µM;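 active means melting temperature shift of at least 10% of the positive control shift, at one fixed dose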
# ADAM17 inh = inhibits human ADAM17; P78536; recombinant ADAM17, EDANS/DABCYL FRET peptide cleavage; inhibition, % at 6.95 µM; AID 720648; 0.83% of 370,000 active;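 active means inhibition above the mean of compounds lying between control limits plus 3 SD, set per campaign, cut at about 8.5% in these data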;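 further: 0% = DMSO-only wells as the low control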
# ADAM10 counter = ADAM10 inhibition, counter-screen for ADAM17 exosite hits; shares compounds with ADAM17 inh; recombinant ADAM10, EDANS/DABCYL FRET peptide cleavage, 3 h; 47% of 2,900 active; AID 743256; inhibition, % at 6.95 µM;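 active means mean inhibition over the triplicate runs exceeds the activity threshold set in the earlier primary screen, cut at about 20% in these data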;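 further: 0% = DMSO wells and 100% = marimastat wells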
# ADAM17 confirm = confirmation of inhibitors of human ADAM17; 65% of 2,900 active; shares compounds with ADAM17 inh; inhibition, % at 6.95 µM; recombinant ADAM17, EDANS/DABCYL QFRET peptide cleavage; AID 743257;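 active means mean inhibition across replicates above the hit cutoff set in the primary screen, cut at about 8.5% in these data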;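 further: 0% = DMSO wells and 100% = marimastat wells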
# * hit, by the source's call; nt = no result given. Sampled rows, rich in hits. Any-hit rate of the full collection: about 4.3%.
SMILES,sPLA2-III inh,FAS-TE inh,ADAM10 inh,GRIN3A LBD mod,ADAM17 inh,ADAM10 counter,ADAM17 confirm
O=C(N[C@H]1C/C=C\C[C@@H](CC(=O)N(CCO)Cc2ccccc2)C(=O)NC[C@H](c2ccccc2)OC1=O)OCC1c2ccccc2-c2ccccc21,-21,-1,20,-8,17*,9,7
Cc1ccc(S(=O)(=O)N2C[C@H]3C(=O)C[C@@H](c4ccccc4)N(S(=O)(=O)c4ccccc4C)[C@H]3C[C@H]2c2ccccc2)cc1,-11,14,13,nt,11*,22*,9.9*
C#CCNC(=O)C[C@@H]1C[C@@]2(C(=O)OCC)CCCC=C2N(Cc2cccc3ccccc23)C1=O,-8,3,7,nt,6,nt,nt
COc1c(OC(C)=O)ccc(/C=C/c2ccc3ccccc3n2)c1[N+](=O)[O-],-10,59*,17,2,17*,25*,14*
CN(C)S(=O)(=O)c1cccc(-c2nn(-c3ccccc3)cc2/C=C(\C#N)c2nc3ccccc3[nH]2)c1,-1,44,-4,-1,-5,nt,nt
C=CC[C@@H](CC(=O)N(CCO)Cc1ccccc1)C(=O)N[C@H](COC(=O)[C@@H](CC=C)CC(=O)OC(C)(C)C)Cc1ccccc1,-28,14,28*,1,18*,39*,18*
OCCn1c(CSc2nnc(-c3ccco3)n2-c2ccccc2)nc2ccc(Cl)cc21,-9,-1,-11,-2,11*,-16,-3
COc1ccccc1NC(=O)Nc1nc(CC(=O)N2CCN(c3ccc(F)cc3)CC2)cs1,-12,32,5,-4,9.8*,24*,16*
O=C(/C=C/c1ccccc1Cl)Nc1cccc(O)c1,-22,6,6,30*,9.2*,2,4
COc1ccc(Cn2c(NC(=O)c3ccccc3)nc(Cc3ccccc3)c2-c2ccccc2)cc1,12,nt,-15,nt,-2,nt,nt
O=C(NCc1ccccc1)OCCCN1C(=O)CCC12CCCCC2,2,nt,0,nt,-2,nt,nt
O=C(COc1cccc(Cl)c1)NNC(=S)Nc1ccccc1,16,-8,13,-1,9.8*,14,9.7*
O=C(Nc1ccc(NC(=O)c2ccncc2)cc1)c1ccncc1,1,nt,1,nt,-2,nt,nt
C=CCNc1nc(-c2ccc(O)c(C(N)=O)c2)cs1,-22,-6,-26,-14,-2,nt,nt
COC(=O)[C@]12C[C@H](CC(=O)N3CCOCC3)C(=O)N(Cc3cccc4ccccc34)C1=C[C@H](C(C)C)O[C@@H]2C1CC1,-1,nt,-6,nt,-3,nt,nt
O=C(CSc1nnc(NC(=O)c2cccc(F)c2)s1)NCc1ccco1,-1,-7,7,4,8.6*,-7,-2
CSCCCNC(=O)CN1C(=O)C2CCCCN2C(=O)c2ccccc21 (configuration not stated),3,nt,2,nt,-3,nt,nt
C=CCn1c(SCC(=O)Nc2ccc(CCCC)cc2)nnc1-c1ccc(Cl)cc1,3,nt,0,nt,-2,nt,nt
Cc1ccc(CN(C)C(=O)CN2C(=O)NC(c3ccccc3)(c3ccccc3)C2=O)c(C)c1,-11,30,8,4,9.1*,31*,13*
C=CC[C@@H](CC(=O)N[C@H](CO)Cc1ccccc1)C(=O)N[C@H](COC(=O)[C@@H](CC=C)CC(=O)OC(C)(C)C)Cc1ccccc1,-49,8,10,-1,9.6*,19,8
CC(=O)c1cc(-c2ccc(-c3ccccc3)c(F)c2)c(=O)n2c1CCC2,9,nt,-17,nt,-8,nt,nt
C=CCC[C@@H](Cc1ccc(F)cc1)C(=O)OCCNC(=O)[C@@H](CC=C)CC(=O)N[C@H](CO)Cc1ccccc1,-33,9,7,-1,1,nt,nt
COC(=O)[C@H](CC(C)C)N1Cc2nnn(Cc3ccccc3)c2-c2cc(F)ccc2S1(=O)=O,-3,nt,13,nt,5,nt,nt
Cc1cccc(C(=O)OC(C)C(=O)Nc2ccc(S(=O)(=O)N3CCCC3)cc2)c1O (configuration not stated),-28,22,7,5,6,nt,nt
S=c1[nH]nc(COc2ccc(Cl)cc2)n1-c1ccc(Cl)cc1,2,8,13,-7,2,nt,nt
SMILES,sPLA2-III inh,FAS-TE inh,ADAM10 inh,GRIN3A LBD mod,ADAM17 inh,ADAM10 counter,ADAM17 confirm
COc1ccc(C2CC(=O)C(c3cccc(C)c3)=CN2Cc2ccccc2)cc1 (configuration not stated),-3,nt,-9,nt,-1,nt,nt
COc1ccc(C(=O)NC(CC(=O)O)c2cc([N+](=O)[O-])ccc2Cl)cc1 (configuration not stated),1,48,8,1,0,nt,nt
COc1cc(NCc2ccccc2)c2ncn(Cc3ccccc3)c2c1,10,13,15,-2,12*,14,7
O=C(N/N=C/c1ccc(N2CCOCC2)s1)c1ccccc1Br,5,-11,-3,-2,-2,nt,nt
O=C(Nc1ccc(Br)cc1)OC1CC2CC1[C@H]1CCCCN1[C@H]2Cc1ccccc1 (some centres not stated),-1,nt,-2,nt,0,nt,nt
COC(=O)[C@]12C[C@H](CC(=O)N3CCCC3)C(=O)N(Cc3ccco3)C1=C[C@H](COCc1ccccc1)O[C@@H]2C,4,nt,-3,nt,-4,nt,nt
c1ccc(-c2cnnc(SCc3cn4cccnc4n3)n2)cc1,5,-8,-3,1,-3,nt,nt
COc1cc(NC(=S)NCCC(c2ccccc2)c2ccccc2)c(OC)cc1Cl,0,30,9,24*,9.7*,25*,14*
O=C(Cc1cccs1)Nc1nc(-c2ccc(F)cc2F)cs1,-16,32,16,2,14*,19,11*
C=CC[C@@H](CC(=O)N[C@@H](CO)Cc1ccccc1)C(=O)N[C@H](COC(=O)[C@@H](CC=C)Cc1ccc(F)cc1)C(C)(C)C,-23,17,13,-15,6,nt,nt
COc1ccccc1CN(C)C[C@@H]1OCc2cnnn2CCCC(=O)N([C@H](C)CO)C[C@H]1C,-3,-6,0,nt,8.7*,-2,-1
COC(=O)[C@]12C[C@H](CC(=O)NCc3ccccc3)C(=O)N(Cc3cccc4ccccc34)C1=C[C@H](C1CCCC1)O[C@@H]2C,-3,nt,17,nt,10*,25*,17*
Cc1cc(Br)c(NC(=O)c2ccccc2[N+](=O)[O-])cc1C,4,5,-1,-2,-5,nt,nt
COc1ccccc1NC(=S)OCCN1CCCC12CCC(c1ccccc1)CC2 (configuration not stated),13,nt,-4,nt,-8,nt,nt
Clc1ccccc1C(c1nnnn1Cc1ccco1)N1CCN(Cc2ccco2)CC1 (configuration not stated),-9,4,13,0,9.2*,-15,-1
O=C(CSc1cccc(C(F)(F)F)c1)NC(=O)c1ccccc1,-32,-2,6,3,8.7*,0,6
CC(C)C[C@H]1COc2cc(Br)ccc2S(=O)(=O)N1Cc1cn(CCC2OCCCO2)nn1,4,nt,-2,nt,-1,nt,nt
OCCOCCn1c(C2CCCN2c2nc(-c3ccc(F)cc3)cs2)nc2cc(C(F)(F)F)ccc21 (configuration not stated),-2,18,12,-8,9.9*,7,7
